Data on 18 sequences can be found in the supplement of paper PMC12645437, “Orthogonal IMiD-Degron Pairs Induce Selective Protein Degradation in Cells” (ACS Chemical Biology, 2025).

The full ranking holds about 8,300 sequences; the median of “log2 fold change of degron read counts, EGFP-low vs EGFP+ sorted cells (limma voom), compound-induced degradation” is about -1.1, and the highest 2% start at about 3.2. The list comes from a sample in which the highest values are over-represented; it also holds similar and randomly drawn sequences.

The target of the experiment is T1, CRBN, Q96SW2.
T1 chain: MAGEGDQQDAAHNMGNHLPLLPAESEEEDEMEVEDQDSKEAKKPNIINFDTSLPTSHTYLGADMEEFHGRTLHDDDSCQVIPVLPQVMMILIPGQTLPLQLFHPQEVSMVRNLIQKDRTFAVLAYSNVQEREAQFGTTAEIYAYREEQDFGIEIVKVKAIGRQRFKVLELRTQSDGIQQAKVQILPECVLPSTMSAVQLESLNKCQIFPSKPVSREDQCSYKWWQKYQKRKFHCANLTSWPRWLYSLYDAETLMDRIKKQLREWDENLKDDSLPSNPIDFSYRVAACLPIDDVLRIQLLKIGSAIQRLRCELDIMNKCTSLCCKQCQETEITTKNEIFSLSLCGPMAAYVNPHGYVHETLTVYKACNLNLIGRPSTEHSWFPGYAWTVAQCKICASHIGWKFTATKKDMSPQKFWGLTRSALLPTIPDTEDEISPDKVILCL
As to the kind of experiment: log2 fold change of degron read counts, EGFP-low vs EGFP+ sorted cells (limma voom), compound-induced degradation; higher = more compound-induced degradation of the degron-EGFP fusion; degrons are variants of IKZF1/3 zinc finger 2; compound dose not given here. The settings on record: Jurkat, 18 h. How it is done: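 Pooled library of 8380 IKZF3 ZF2 degron mutants (positions 146-167 varied within the IKZF3 130-189 degron; only the varied core is printed, flanks not printed) fused to EGFP with IRES-mCherry, lentivirally expressed in Jurkat cells. mCherry+ cells were treated with one IMiD compound for 18 h (dose not stated) and FACS-sorted into EGFP-low and EGFP+ populations. Degron sequences were counted by NGS, and log2FC (EGFP-low vs EGFP+) was estimated by limma voom over 3 biological replicates.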

The mark [1] stands for this setting: compound: compound 19 (5-tert-butyl-thalidomide).
Setting [2] is: compound: compound 22 (5-morpholino-thalidomide).
[3] abbreviates: compound: compound 33 (diphenyl IMiD analogue).
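Note: pooled lentiviral library of zinc finger degron-EGFP fusions in mCherry-positive Jurkat cells, FACS-sorted after compound exposure, with degron abundance counted by next-generation sequencing.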

Take FSCNICGATFTQKGNLLRHIKL [46F_47S_49N_50I_52G_53A_54T_55F_67L_, Q9UKT9]: the “log2 fold change of degron read counts” value under setting [1] was determined as 0.862, the “log2 fold change of degron read counts” value under setting [2] was 1.72, the “log2 fold change of degron read counts” value under setting [3] was 1.81 and the “log2 fold change of degron read counts” value (compound: thalidomide) worked out at 0.773.
The like results for FRCSVCGHPFTQKGNLLRHIKL [46F_47R_49S_50V_52G_53H_54P_55F_67L_, Q9UKT9] were, in that order, -1.61, 0.0411, -0.252 and -0.256.
For LDCNQCGFVCTQKGNLLRHIKL [46L_47D_49N_50Q_52G_53F_54V_55C_67L_, Q9UKT9] the same measures were -1.84, -2.2, -2.2 and -1.82.
The like results for FDCNVCGASFTQKGNLLRHIKL [46F_47D_49N_50V_52G_53A_54S_55F_67L_, Q9UKT9] were, in that order, -0.855, -1.38, -1.21 and -0.475.
On to FDCEICGRTFTQKGNLLRHIKL [46F_47D_49E_50I_52G_53R_54T_55F_67L_, Q9UKT9], for which the “log2 fold change of degron read counts” value is -2.33 under setting [1], -3.04 under setting [2], -1.56 under setting [3] and -1.64 (compound: thalidomide).
For FRCEICGRSFTQKGNLLRHIKL [46F_47R_49E_50I_52G_53R_54S_55F_67L_, Q9UKT9] the same measures were -2.18, -2.81, -0.226 and -0.504.
The like results for FECNICGAIFTQKGNLLRHIKL [46F_47E_49N_50I_52G_53A_54I_55F_67L_, Q9UKT9] were, in that order, -2.22, -1.59, 0.523 and 1.84.
For FCCPVCGASFTQKGNLLRHIKL [46F_47C_49P_50V_52G_53A_54S_55F_67L_, Q9UKT9] the same measures were 3.07, 2.44, 2.49 and 2.37.
For the sequence FVCDVCGASFTQKGNLLRHIKL [46F_47V_49D_50V_52G_53A_54S_55F_67L_, Q9UKT9], the “log2 fold change of degron read counts” value by setting is: under setting [1], -1.45; under setting [2], 1.32; under setting [3], 0.282; (compound: thalidomide) 0.656.
The like results for FECDVCGASFTQKGNLLRHIKL [46F_47E_49D_50V_52G_53A_54S_55F_67L_, Q9UKT9] were, in that order, -0.176, -2.77, -0.519 and -0.688.
Regarding FWCDVCGASFTQKGNLLRHIKL [46F_47W_49D_50V_52G_53A_54S_55F_67L_, Q9UKT9], the “log2 fold change of degron read counts” value under setting [1] stood at 2.69, the “log2 fold change of degron read counts” value under setting [2] was found to be 3.48, the “log2 fold change of degron read counts” value under setting [3] was 1.06 and the “log2 fold change of degron read counts” value (compound: thalidomide) is -0.779.
The like results for FLCPVCGASFTQKGNLLRHIKL [46F_47L_49P_50V_52G_53A_54S_55F_67L_, Q9UKT9] were, in that order, 0.819, -0.0304, 1.62 and 1.37.
The like results for FWCPVCGASFTQKGNLLRHIKL [46F_47W_49P_50V_52G_53A_54S_55F_67L_, Q9UKT9] were, in that order, 3.31, 3.48, 2.42 and 1.35.
For FHCPVCGASFTQKGNLLRHIKL [46F_47H_49P_50V_52G_53A_54S_55F_67L_, Q9UKT9] the same measures were 2.48, 2.53, 2.04 and 0.495.
Turning to FICPVCGASFTQKGNLLRHIKL [46F_47I_49P_50V_52G_53A_54S_55F_67L_, Q9UKT9], the “log2 fold change of degron read counts” value is -0.331 under setting [1], 2.74 under setting [2], 2.17 under setting [3] and 2.62 (compound: thalidomide).
The like results for FYCPVCGASFTQKGNLLRHIKL [46F_47Y_49P_50V_52G_53A_54S_55F_67L_, Q9UKT9] were, in that order, 3.09, 3.3, 2.34 and 1.12.
Consider FTCNQCGHIFTQKGNLLRHIKL [46F_47T_49N_50Q_52G_53H_54I_55F_67L_, Q9UKT9], for which the “log2 fold change of degron read counts” value by setting is: under setting [1], -3.22; under setting [2], -3.78; under setting [3], -2.72; (compound: thalidomide) -3.39.
Consider LFCNQCGFTCTQKGNLLRHIKL [46L_47F_49N_50Q_52G_53F_54T_55C_67L_, Q9UKT9], for which the “log2 fold change of degron read counts” value was -0.962 under setting [1], -0.778 under setting [2], -1.34 under setting [3] and -1.55 (compound: thalidomide).
